# Data taken from paper PMC4336329 (PLoS ONE, 2015).
# The whole screen tested about 310,000 compounds, of which about 14,000 (4.5%) showed an effect of 50% or more. The effect is printed as a negative number. The full list was thinned out, with strong results kept by preference.
# Target: human ether-à-go-go-related gene (hERG) potassium channel (human, UniProt Q12809)
# Experiment: primary screen, population patch clamp on CHO cells stably expressing hERG; higher = less effect of the substance
# 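Note: peak tail current of the secondary pulse compared with the same well before compound.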
# Sequence of human ether-à-go-go-related gene (hERG) potassium channel (Q12809 whole entry, looked up): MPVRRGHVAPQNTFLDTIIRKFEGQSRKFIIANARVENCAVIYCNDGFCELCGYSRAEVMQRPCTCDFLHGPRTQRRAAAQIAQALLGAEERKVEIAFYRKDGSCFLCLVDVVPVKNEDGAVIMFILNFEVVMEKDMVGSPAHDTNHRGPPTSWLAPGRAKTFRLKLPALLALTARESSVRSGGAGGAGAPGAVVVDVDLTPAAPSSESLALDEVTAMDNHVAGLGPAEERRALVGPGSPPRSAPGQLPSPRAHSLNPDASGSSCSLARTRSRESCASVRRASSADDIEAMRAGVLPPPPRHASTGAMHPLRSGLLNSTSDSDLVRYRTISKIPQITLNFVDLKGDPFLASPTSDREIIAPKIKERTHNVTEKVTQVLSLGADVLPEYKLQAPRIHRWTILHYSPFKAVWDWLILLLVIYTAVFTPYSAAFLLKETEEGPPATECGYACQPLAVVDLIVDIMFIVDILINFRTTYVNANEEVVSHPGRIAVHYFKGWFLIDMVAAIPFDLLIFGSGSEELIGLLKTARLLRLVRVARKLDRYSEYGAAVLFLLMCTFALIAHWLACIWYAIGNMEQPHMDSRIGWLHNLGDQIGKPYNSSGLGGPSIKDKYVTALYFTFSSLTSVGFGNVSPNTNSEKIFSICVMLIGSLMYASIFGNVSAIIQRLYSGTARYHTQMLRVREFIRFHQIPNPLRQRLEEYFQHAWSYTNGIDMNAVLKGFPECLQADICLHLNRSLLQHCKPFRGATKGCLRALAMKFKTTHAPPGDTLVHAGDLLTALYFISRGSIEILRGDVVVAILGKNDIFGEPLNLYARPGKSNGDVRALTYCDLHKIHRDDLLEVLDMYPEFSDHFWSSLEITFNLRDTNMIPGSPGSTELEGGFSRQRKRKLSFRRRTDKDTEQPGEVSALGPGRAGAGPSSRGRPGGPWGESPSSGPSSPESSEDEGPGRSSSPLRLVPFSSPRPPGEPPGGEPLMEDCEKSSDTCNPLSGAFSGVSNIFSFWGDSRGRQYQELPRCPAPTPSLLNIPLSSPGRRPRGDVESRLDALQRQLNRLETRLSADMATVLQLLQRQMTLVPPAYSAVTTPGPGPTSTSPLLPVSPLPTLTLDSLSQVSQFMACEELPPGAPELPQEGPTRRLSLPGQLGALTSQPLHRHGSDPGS
row,Compound,"hERG current change (%, negative = inhibition) at 10uM [%]"
1,Cc1cc(Cl)ccc1OCC(=O)N/N=C1\CCCc2ccccc21,-0.309
2,CN1CCN(C(=O)/C(=C/c2ccc(F)cc2)NC(=O)c2ccccc2)CC1,-77.8
3,CC(=O)Nc1cccc(C(=O)/C=C/c2ccc(F)cc2)c1,-31.1
4,CCSc1oc(-c2ccco2)nc1S(=O)(=O)c1ccccc1,-12.8
5,Cc1ccc(S(=O)(=O)C(CCC(=O)c2ccc(Cl)cc2)C(N)=O)cc1 (stereo not shown),-28.9
6,O=C(Nc1nncs1)Oc1ccccc1,8.98
7,CCn1c(CNC(=O)c2ccco2)nnc1SCC(=O)Nc1cc(C)c(C)cc1Br,-16.6
8,CSCC(C)N1CCC(CCC(=O)NC2CC2)CC1 (stereo not shown),-18.1
9,CC1Cc2ccccc2N1S(=O)(=O)c1cccc(C(=O)Nc2cccnc2)c1 (stereo not shown),-60.2
10,O=C(CSc1ccc(-c2ccc(F)cc2)nn1)N1CCOCC1,-17.4
11,N=c1c(C(=O)NC2CCCCC2)cc2c(=O)n3ccccc3nc2n1CCc1ccccc1,-81.1
12,Cc1ccc(OCc2cc(C(=O)N3CCN(c4ccccc4)CC3)no2)cc1C,-0.317
13,Cc1ccccc1-c1nc(CN2CCC(C(=O)NCCCN3CCCC(C)C3)CC2)c(C)o1 (stereo not shown),28.6
14,CCN(CC)S(=O)(=O)c1ccc2c(c1)nc(SC(C)C(N)=O)n2-c1ccc(OC)cc1 (stereo not shown),-51.7
15,CC(=O)c1ccc(N2CCN(C(=O)Cc3cccs3)CC2)cc1,-33.3
16,COC(=O)c1ccccc1NC(=O)CC(NCc1ccccc1)C(=O)O (stereo not shown),-20.7
17,O=C(CCCn1c(=O)c2cccn2c2cccnc21)NCc1cccc(Br)c1,-13.8
18,COc1nc(OC)nc(N2CCC(NC(=O)C(Cc3ccc(C(C)C)cc3)NC(C)=O)CC2)n1 (stereo not shown),5.87
19,Cc1ccc([N+](=O)[O-])c(NC(=O)COC(=O)C2CC3CCCC(C2)C3=O)c1C (stereo not shown),13.8
20,Cc1ccc(OCC(=O)Nc2ccc(N3CCN(C(=O)c4ccc(C)cc4)CC3)cc2)cc1,9.99
21,Cc1ccc(NC(=O)c2cc(S(=O)(=O)N(C)C)ccc2N2CCCC2)cc1S(=O)(=O)N(C)C,-26.5
22,O=C(O)c1cc(-c2ccc(Cl)cc2)n(-c2ccccc2)n1,30.3

row,Compound,"hERG current change (%, negative = inhibition) at 10uM [%]"
1,O=C(CN1CCN(c2ccccc2)CC1)c1ccc2cc[nH]c2c1,11.4
2,Cc1nnc2ccc(Oc3ccc(-c4ccccc4)cc3)nn12,-5.63
3,COCCCNc1nc2c(c(=O)[nH]c(=O)n2C)n1CC(O)COc1ccccc1C (stereo not shown),-7.62
4,CC(C)CN(C(=O)CCC(=O)OCC(=O)N(C)c1ccccc1)c1c(N)n(CC(C)C)c(=O)[nH]c1=O,10.7
5,COc1cc2cc(CN(CCN3CCCC3)C(=O)Nc3ccccc3Cl)c(=O)[nH]c2cc1OC,-6.16
6,Cn1c(=O)c2ccccc2n(Cc2ccccc2Cl)c1=O,0.661
7,CCOc1ccc(-n2c(-c3ccc(OC)cc3)c[n+]3c2CCCCC3)cc1.[Br-],-76
8,C(=N\N1CCN(Cc2cccc3ccccc23)CC1)/c1cccnc1,-1.95
9,CCCNC(=O)NC(C(=O)OC)C12CC3CC(CC(C3)C1)C2 (stereo not shown),-10.8
10,COCCn1c(-c2ccc(Br)cc2)csc1=Nc1cccnc1,-14.2
11,COc1ccc(-n2nc(C(=O)NCC(=O)NCc3ccccc3OC)c3ccccc3c2=O)c(OC)c1,7.07
12,O=c1c2ccccc2c2ccccc2c(=O)n1Cc1ccco1,3.47
13,O=C(c1ncn(Cc2ccccc2)c1C(=O)N1CCc2ccccc2C1)N1CCc2ccccc2C1,-30.4
14,O=C1CN(C(=O)COC(=O)C2CC(=O)N(Cc3ccco3)C2)c2ccccc2N1 (stereo not shown),-7.99
15,COc1cc(C)nc(N2CCCC(C(=O)NC3CCC(C)CC3)C2)n1 (stereo not shown),-0.336
16,O=C(NN(CC(O)COc1ccccc1)CC(O)COc1ccccc1)c1ccccc1 (stereo not shown),-66.1
17,COc1ccc(Nc2nc(-c3ccccc3F)nc3ccccc23)cc1OC,0.695
18,COc1ccc(/C=C/C(=O)NC(C)(C)C)cc1S(=O)(=O)N1CCOCC1,-15.2
19,Cc1oc(-c2ccc(Cl)cc2)nc1CN1CCCC(C(=O)N2CCOCC2)C1 (stereo not shown),-53.8
20,Cc1cccc(OCCc2nnc(N)s2)c1C,15.2
21,CCN(CC)CCNC(=O)c1cn(-c2ccccc2)nc1-c1cccs1.Cl,-69
22,COc1ccc(/C=C/C(=O)Nc2ccc(NC(C)=O)cc2)cc1S(=O)(=O)N1CCOCC1,1.65

row,Compound,"hERG current change (%, negative = inhibition) at 10uM [%]"
1,Cc1cccn2c(=O)c(C=NCc3ccccc3)c(NCCO)nc12,0.417
2,COc1ccc(NC(=O)C2CCCN(C)C2)cc1OCC(C)C (stereo not shown),-1.9
3,Cn1nc(C(=O)Nc2cccc(C(=O)NC3CC3)c2)c2ccccc2c1=O,-35.3
4,Cc1cccc(NC(=O)N2CCCC2)c1,12.4
5,CCCOc1ccc(/C(O)=C2/C(=O)C(=O)N(CCCOC)C2c2cccnc2)cc1 (stereo not shown),-5.91
6,CCOc1ccc(-n2c(SCC(N)=O)nc3c(c2=O)SCC3)cc1,12
7,CCCCN1C(=O)/C(=C2/Sc3ccc(OC)cc3N2CC)SC1=S,25.5
8,CCC(C)NCCOCCSc1ccc(Cl)cc1.O=C(O)C(=O)O (stereo not shown),-46.9
9,CCCOc1ccc(/C=c2\sc3ncnn3c2=O)cc1,6.61
10,N=C1/C(=C\c2coc3ccccc3c2=O)C(=O)N=C2SC=CN12,15.3
11,CCCN(CC(=O)Nc1ccccc1OC)C(=O)c1cccc(S(=O)(=O)Nc2ccc(OC)cc2)c1,-11.4
12,Cc1ccc(S(=O)(=O)Nc2ccccc2)cc1C(=O)N1CCCC1,-4.95
13,CCOC(=O)C1CCN(c2ccc([N+](=O)[O-])cc2)CC1,-68.9
14,Cc1nnc(SCc2ccc(F)cc2)n1NC/C=C/c1ccccc1,-18.6
15,Cc1ccc2c(c1)nnn2C1CCN(C(=O)C2CCCCC2)CC1,-31.3
16,CC1(C)CCC(=O)N2CC[C@H]3C[C@H](OC(=O)Nc4ccc5c(c4)OCO5)C[C@@H]1[C@H]32,-0.41
17,Cc1ccc(NCc2nnc(SCC(=O)c3ccccc3)n2Cc2ccco2)c(C)c1,-7.53
18,CC1CC(C)CN(CCCNC(=O)Cn2ncn3cccc3c2=O)C1 (stereo not shown),-3.29
19,Fc1ccc(-c2cc(-c3nnc4n3CCCCC4)c3ccccc3n2)cc1,-63.5
20,O=C(NCC1CCN(Cc2ccccc2F)CC1)Nc1cc(F)ccc1F,-59.9
21,O=c1c2ccccc2nc2n1C(CSCc1cccc(C(F)(F)F)c1)CS2 (stereo not shown),-23.4
22,Cc1cc(=O)n2nc(N3CCC(C(=O)NCc4ccco4)CC3)sc2n1,17.9

row,Compound,"hERG current change (%, negative = inhibition) at 10uM [%]"
1,CCCCOC(=O)C(C#N)c1nc2ccccc2nc1N1CCN(Cc2ccc3c(c2)OCO3)CC1 (stereo not shown),-7.01
2,O=C(c1cc(F)ccc1F)C1CCCN(C(=O)c2ccc3nccnc3c2)C1 (stereo not shown),-50.2
3,COc1ccc(C)cc1NC(=O)CN1CCN(c2ccccn2)CC1,-11.7
4,COc1ccc(C(CC(=O)O)c2ccc3c(c2)OCO3)cc1 (stereo not shown),14.7
5,COc1ccc2cc(C(=O)C3CCCN(C(=O)/C=C/c4ccccn4)C3)ccc2c1 (stereo not shown),-18.3
6,Cc1ccc(NC(=O)Nc2cnccn2)cc1,5.11
7,Cc1cccc(C(=O)Nc2ccccc2NC(=O)c2cccc(C)c2)c1,8.24
8,Cc1cc([N+](=O)[O-])nn1CC(=O)Nc1sc2c(c1C(N)=O)CCCC2,7.62
9,Cc1ccccc1N=CC=C1OC(C)(C)C(C)(C)O1,-1.54
10,Cc1ccc(S(=O)(=O)N(C)C)cc1NC(=O)C(C)N(C)Cc1sccc1C (stereo not shown),-16.1
11,Cc1cc(NC(=O)C(C)SCC(=O)N(C)CC(=O)Nc2ccc(F)cc2)no1 (stereo not shown),7.59
12,Cc1cc(C)n2nc(C(=O)N/N=C/c3ccccc3C)nc2n1,4.85
13,CCOc1cc(/C=N/NC(=O)NN(C)c2ncc(C(F)(F)F)cc2Cl)ccc1O,-54.3
14,NC(=O)c1cc(S(=O)(=O)N2CCN(c3ccc([N+](=O)[O-])cc3)CC2)cs1,-74.4
15,COC(=O)c1ccccc1NC(=O)c1cnn2cccnc12,13
16,CCOC(=O)C1CCN(C(=O)CN(c2ccc(OC)c(OC)c2)S(=O)(=O)c2ccccc2)CC1,-14.7
17,O=C(Cc1cn(-c2ccccc2)nc1-c1ccccc1)N1CCCCC1,-18.3
18,COc1cccc(C(=O)NC2CC(C)(C)Cc3c2cnn3-c2cccc(F)c2)c1OC (stereo not shown),-52.3
19,CC(C)CNC(=S)N1CCC(c2nc(-c3ccc(F)cc3)no2)CC1,-59.1
20,Nc1ncc([N+](=O)[O-])c(Oc2ccccc2F)n1,24.7
21,Cc1nc(NCc2cccnc2)c2c3c(sc2n1)CC(C)CC3 (stereo not shown),-25.1
22,CN1Cc2ccccc2CC1CNCc1c(C(=O)N2CCCC2)nc2ccccn12 (stereo not shown),-73.5
